# Data published in PubChem BioAssay (EPA / NIEHS).
# “And” between values parts separate entries of the source, which are not always exact repeats. Equal values may be shown once. Some structures have more than one record in an assay (separate samples or runs), and their calls can disagree. The source made the active and inactive calls. The calls were made as follows: active = hit-call score of the fitted dose curve at least 0.9, where 1 is the maximum; inactive = score below 0.9.
# Columns and labels:
# [1] = APR_HepG2_NuclearSize_72hr: Apredica 72-hour HepG2 Assay for Nuclear Size (AID 2282925); settings: high-content imaging, actives raise or lower the signal
# Summary of the method: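 Nuclear size was read by high-content imaging of Hoechst 33342 stain after formaldehyde fixation. Compounds ran 72 h on HepG2 at 0.39 to 200 uM, with final DMSO 0.5% v/v. Curves fitted both directions relative to DMSO control.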
# [2] = ATG_CRE_CIS: Attagene CIS-FACTORIAL HepG2 Assay for human cAMP Responsive Element (CRE) binding protein 3 (AID 2282926); settings: HepG2 CRE cis-reporter, Attagene multiplexed mRNA; actives raise or lower the signal
# Summary of the method: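 Endogenous transcription factor activity read via CRE-regulated reporter transcripts in transfected HepG2 cells. After 24 h exposure, RNA was reverse-transcribed, amplified, fluorescently labelled and sized by capillary electrophoresis; gain or loss fitted against DMSO.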
# [3] = biological target: CCAAT/enhancer-binding protein beta (Homo sapiens) (UniProt P17676); experiment: ATG_C_EBP_CIS: Attagene CIS-FACTORIAL HepG2 Assay for human CCAAT/Enhancer Binding Protein (C/EBP) beta (AID 2282927); settings: HepG2 Attagene cis-factorial transcription factor reporter; actives raise or lower the signal
# Sequence of CCAAT/enhancer-binding protein beta (Homo sapiens) (P17676 whole entry, looked up): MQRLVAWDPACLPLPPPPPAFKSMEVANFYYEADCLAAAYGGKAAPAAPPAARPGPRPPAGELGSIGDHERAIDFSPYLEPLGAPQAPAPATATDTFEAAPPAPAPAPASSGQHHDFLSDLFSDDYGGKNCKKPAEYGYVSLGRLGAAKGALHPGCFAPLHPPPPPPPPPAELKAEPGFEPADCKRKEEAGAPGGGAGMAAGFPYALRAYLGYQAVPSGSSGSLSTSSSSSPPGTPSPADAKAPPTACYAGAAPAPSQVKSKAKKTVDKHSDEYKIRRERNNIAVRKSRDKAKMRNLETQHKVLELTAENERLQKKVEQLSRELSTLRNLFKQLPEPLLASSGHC
# Summary of the method: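 Endogenous transcription factor activity in human liver HepG2 cells is inferred from induction of a CEBPB-linked reporter mRNA. Exposure lasts 24 h; activity is fitted in both directions relative to DMSO.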
# [4] = ATG_CMV_CIS: Attagene CIS-FACTORIAL HepG2 Assay for human CMV (Internal Marker) (AID 2282928); settings: HepG2 CMV promoter reporter, transcription factor profiling; actives raise or lower the signal;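 also: endpoint acts as a background internal control marker rather than a target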
# Summary of the method: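 Readout: fluorescent reporter cDNA fragments separated by capillary electrophoresis after RT-PCR and HpaI cut. Cells: HepG2 carrying transfected cis-promoter reporter constructs, dosed 24 h. Endpoint serves as background internal-marker control, fit bidirectionally versus DMSO.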
# [5] = ATG_DR4_LXR_CIS: Attagene CIS-FACTORIAL HepG2 Assay for human Liver X Receptor (LXR), DR4 submotif (AID 2282929); settings: HepG2 Attagene DR4 cis-reporter, mRNA transcription; actives raise or lower the signal
# Summary of the method: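 Fluorescence intensity of labelled reporter cDNA fragments, separated by capillary electrophoresis, gives the signal. HepG2 cells bearing cis-regulated reporter constructs were treated 24 h; activity fitted bidirectionally relative to DMSO negative control.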
# [6] = biological target: Aryl hydrocarbon receptor (Homo sapiens) (UniProt P35869); experiment: ATG_Ahr_CIS: Attagene CIS-FACTORIAL HepG2 Assay for human Aryl Hydrocarbon Receptor (Ahr) (AID 2282930); settings: HepG2 AhR cis-factorial reporter transcription; actives raise or lower the signal
# Sequence of Aryl hydrocarbon receptor (Homo sapiens) (P35869 whole entry, looked up): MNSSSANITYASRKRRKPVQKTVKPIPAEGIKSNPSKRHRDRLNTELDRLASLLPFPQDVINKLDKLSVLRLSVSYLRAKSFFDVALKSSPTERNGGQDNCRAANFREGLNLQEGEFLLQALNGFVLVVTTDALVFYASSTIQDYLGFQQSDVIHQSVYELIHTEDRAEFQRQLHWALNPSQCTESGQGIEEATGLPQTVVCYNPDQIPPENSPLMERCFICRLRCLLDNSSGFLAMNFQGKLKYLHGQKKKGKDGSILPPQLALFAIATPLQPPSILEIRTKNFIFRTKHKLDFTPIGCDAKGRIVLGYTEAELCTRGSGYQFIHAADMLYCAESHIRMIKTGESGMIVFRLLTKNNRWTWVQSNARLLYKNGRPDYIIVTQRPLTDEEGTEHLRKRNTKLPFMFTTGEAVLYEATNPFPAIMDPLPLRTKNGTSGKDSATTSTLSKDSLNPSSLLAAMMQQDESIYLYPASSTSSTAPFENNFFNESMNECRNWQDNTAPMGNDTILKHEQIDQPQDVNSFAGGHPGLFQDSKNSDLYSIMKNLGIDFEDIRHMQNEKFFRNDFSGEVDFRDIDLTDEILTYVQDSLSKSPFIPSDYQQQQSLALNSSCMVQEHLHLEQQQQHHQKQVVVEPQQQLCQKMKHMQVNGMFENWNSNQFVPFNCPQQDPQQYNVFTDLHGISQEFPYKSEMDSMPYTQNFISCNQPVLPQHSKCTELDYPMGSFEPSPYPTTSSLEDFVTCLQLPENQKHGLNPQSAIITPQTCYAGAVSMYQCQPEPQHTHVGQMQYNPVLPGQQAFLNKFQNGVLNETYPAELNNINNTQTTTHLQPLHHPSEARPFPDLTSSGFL
# Summary of the method: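 Transient MRTU transfection of HepG2 → 24 h compound exposure → total RNA, oligo(dT) RT → PCR, 6-FAM extension, HpaI cut → CE fluorescence. DMSO = baseline; bidirectional curve fit.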
# [7] = ATG_AP_1_CIS: Attagene CIS-FACTORIAL HepG2 Assay for human Activator Protein 1 (AP-1) (AID 2282931); settings: HepG2 Attagene cis-factorial AP-1 reporter mRNA; actives raise or lower the signal
# Summary of the method: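 Multiplexed HepG2 reporter assay, 24 h dosing. mRNA induction detected by RT-PCR plus capillary electrophoresis. Activity fitted in both directions against DMSO.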
# [8] = ATG_AP_2_CIS: Attagene CIS-FACTORIAL HepG2 Assay for human Activator Protein 2 (AP-2) (AID 2282932); settings: HepG2 AP-2 cis-reporter, Attagene transcription factor profiling; actives raise or lower the signal
# Summary of the method: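 Transiently transfected HepG2 cells are exposed to chemical for 24 h. Reporter transcripts are then measured as fluorescence following RT-PCR and capillary separation, and gain- or loss-of-signal is fitted relative to DMSO.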
# [9] = ATG_BRE_CIS: Attagene CIS-FACTORIAL HepG2 Assay for human Bone Morphogenetic Protein (BMP) Response Element (BRE) (AID 2282933); settings: HepG2 BMP response element reporter, Attagene transcription factor profiling; actives raise or lower the signal
# Summary of the method: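 HepG2 cells transiently transfected with multiplexed cis-element reporter units were dosed with chemical for 24 h. Reporter mRNA was measured by RT-PCR with fluorescent labelling, HpaI digestion and capillary electrophoresis; bidirectional fitting relative to DMSO.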
# [10] = biological target: Retinoic acid receptor alpha (Homo sapiens) (UniProt P10276); experiment: ATG_DR5_RAR_CIS: Attagene CIS-FACTORIAL HepG2 Assay for human Retinoic Acid Receptor Alpha (RARE), DR5 submotif (AID 2282934); settings: HepG2 Attagene cis-factorial RARE DR5 reporter, mRNA; actives raise or lower the signal;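 as to AC50: reporter responds to endogenous RAR alpha beta and gamma in HepG2 not RARA alone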
# Sequence of Retinoic acid receptor alpha (Homo sapiens) (P10276 whole entry, looked up): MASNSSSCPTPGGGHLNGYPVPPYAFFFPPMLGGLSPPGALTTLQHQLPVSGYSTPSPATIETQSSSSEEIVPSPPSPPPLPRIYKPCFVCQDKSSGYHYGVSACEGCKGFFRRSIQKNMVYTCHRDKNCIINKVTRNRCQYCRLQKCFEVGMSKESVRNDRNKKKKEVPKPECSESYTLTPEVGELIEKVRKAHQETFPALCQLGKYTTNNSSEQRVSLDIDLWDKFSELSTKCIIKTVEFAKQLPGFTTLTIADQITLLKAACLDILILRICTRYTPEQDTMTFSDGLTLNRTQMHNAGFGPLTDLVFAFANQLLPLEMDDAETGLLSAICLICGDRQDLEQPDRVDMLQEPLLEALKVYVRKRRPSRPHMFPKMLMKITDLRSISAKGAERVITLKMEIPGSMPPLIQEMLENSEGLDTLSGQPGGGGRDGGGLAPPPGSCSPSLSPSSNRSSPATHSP
# Summary of the method: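 Transient MRTU transfection of HepG2; 24 h compound treatment; TriZol RNA, oligo(dT) RT, PCR, FAM labelling, capillary electrophoresis. Bidirectional fit vs DMSO. Endogenous TF activity at DR5 RARE.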
# [11] = biological target: Transcription factor E2F1 (Homo sapiens) (UniProt Q01094); experiment: ATG_E2F_CIS: Attagene CIS-FACTORIAL HepG2 Assay for human E2F Transcription Factor 1 (AID 2282935); settings: HepG2 Attagene cis-reporter, E2F reporter RNA transcripts; actives raise or lower the signal
# Sequence of Transcription factor E2F1 (Homo sapiens) (Q01094 whole entry, looked up): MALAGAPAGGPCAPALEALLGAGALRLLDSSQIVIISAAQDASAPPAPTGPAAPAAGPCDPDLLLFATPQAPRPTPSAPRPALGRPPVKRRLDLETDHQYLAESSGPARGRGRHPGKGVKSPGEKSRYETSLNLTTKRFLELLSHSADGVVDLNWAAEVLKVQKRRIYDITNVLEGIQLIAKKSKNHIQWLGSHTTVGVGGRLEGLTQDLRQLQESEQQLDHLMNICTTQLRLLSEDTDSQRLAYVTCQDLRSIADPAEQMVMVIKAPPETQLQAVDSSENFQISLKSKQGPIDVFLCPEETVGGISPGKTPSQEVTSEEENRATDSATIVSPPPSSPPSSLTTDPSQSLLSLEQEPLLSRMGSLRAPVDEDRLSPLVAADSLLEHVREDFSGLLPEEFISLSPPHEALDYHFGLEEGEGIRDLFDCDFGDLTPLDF
# Summary of the method: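 Fluorescent RT-PCR products, digested with HpaI for 2 h at 37 C, are separated by capillary electrophoresis. Source RNA comes from transfected HepG2 cultures treated for 24 h.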
# [12] = ATG_E_Box_CIS: Attagene CIS-FACTORIAL HepG2 Assay for human Enhancer Box (E-box) (AID 2282936); settings: HepG2 E-box cis-reporter transcription, actives raise or lower the signal
# Summary of the method: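 Fluorescent reporter fragments separated by capillary electrophoresis gave the signal; mRNA came from HepG2 cells transfected with cis-element reporters and treated 24 h. Curves fitted bidirectionally relative to DMSO controls.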
# [13] = ATG_M_61_CIS: Attagene CIS-FACTORIAL HepG2 Assay for M61 Transcription Factor (Internal Marker) (AID 2282937); settings: HepG2 Attagene CIS-FACTORIAL M61 internal marker reporter; actives raise or lower the signal
# Summary of the method: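 Endogenous transcription factor activity in HepG2 is read through transiently transfected cis-element reporter units. After 24 h dosing, RNA undergoes reverse transcription, PCR and primer extension with 6-FAM before capillary electrophoresis; DMSO-referenced bidirectional fit.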
# [14] = ATG_EGR_CIS: Attagene CIS-FACTORIAL HepG2 Assay for human Early Growth Response 1 (EGR1) (AID 2282938); settings: HepG2 Attagene CIS-FACTORIAL EGR reporter mRNA; actives raise or lower the signal
# Summary of the method: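 Activity is taken as induction or loss of reporter mRNA versus DMSO, fitted bidirectionally. Transcripts from cis-regulated reporter units in transiently transfected HepG2 were measured after 24 h by RT-PCR with capillary electrophoresis.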
# [15] = ATG_M_19_CIS: Attagene CIS-FACTORIAL HepG2 Assay for M19 Transcription Factor (Internal Marker) (AID 2282939); settings: HepG2 Attagene CIS-FACTORIAL M19 internal marker reporter; actives raise or lower the signal
# Summary of the method: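 HepG2 cells transiently transfected with cis-regulated multiple reporter transcription units were dosed for 24 h; reporter mRNA was quantified by RT-PCR, 6-FAM primer-extension labelling, HpaI digestion and capillary electrophoresis, with bidirectional fitting against DMSO baseline.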
# [16] = ATG_ERE_CIS: Attagene CIS-FACTORIAL HepG2 Assay for Estrogen Response Element (ERE) (AID 2282940); settings: HepG2 ERE cis-reporter, Attagene RNA transcript; actives raise or lower the signal
# Summary of the method: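 HepG2 cells transiently transfected with cis-promoter-driven multiplexed reporter transcription units report endogenous TF activity. After 24 h compound exposure, reporter mRNA is quantified by RT-PCR with capillary electrophoresis fluorescence; bidirectional fitting versus DMSO baseline.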
# [17] = ATG_Ets_CIS: Attagene CIS-FACTORIAL HepG2 Assay for human Erythroblast Transformation Specific (ETS) (AID 2282941); settings: HepG2 ETS cis-reporter transcription, actives raise or lower the signal
# Summary of the method: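 RT-PCR/capillary electrophoresis fluorescence read-out of reporter mRNA; HepG2 transient multi-reporter transfection; 24 h compound exposure; gain or loss of signal fitted bidirectionally relative to DMSO.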
# [18] = biological target: Hepatocyte nuclear factor 3-beta (Homo sapiens) (UniProt Q9Y261); experiment: ATG_FoxA2_CIS: Attagene CIS-FACTORIAL HepG2 Assay for human Forkhead box A2 (FOXA2) (AID 2282942); settings: HepG2 cis-reporter transcription factor activity, 24 h; actives raise or lower the signal
# Sequence of Hepatocyte nuclear factor 3-beta (Homo sapiens) (Q9Y261 whole entry, looked up): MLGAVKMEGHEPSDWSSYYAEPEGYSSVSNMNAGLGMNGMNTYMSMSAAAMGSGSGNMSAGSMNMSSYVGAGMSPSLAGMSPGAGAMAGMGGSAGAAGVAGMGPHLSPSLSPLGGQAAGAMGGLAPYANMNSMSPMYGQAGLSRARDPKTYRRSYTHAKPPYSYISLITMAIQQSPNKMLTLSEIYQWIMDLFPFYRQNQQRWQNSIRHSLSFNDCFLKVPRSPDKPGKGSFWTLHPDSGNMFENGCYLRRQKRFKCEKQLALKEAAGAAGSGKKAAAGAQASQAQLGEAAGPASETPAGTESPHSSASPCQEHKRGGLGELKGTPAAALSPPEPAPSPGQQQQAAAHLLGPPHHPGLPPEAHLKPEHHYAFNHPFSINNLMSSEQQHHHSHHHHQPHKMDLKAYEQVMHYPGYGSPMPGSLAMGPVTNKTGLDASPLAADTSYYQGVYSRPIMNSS
# Summary of the method: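 Reporter transcript induction is measured by fluorescence after capillary electrophoresis of RT-PCR products from HepG2 cells exposed 24 h. Cis-regulated reporter units report endogenous factor activity; curves fitted both directions against DMSO.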
# [19] = ATG_FoxO_CIS: Attagene CIS-FACTORIAL HepG2 Assay for human Forkhead box O (FoxO) (AID 2282943); settings: HepG2 Attagene cis-reporter, FoxO element, mRNA; actives raise or lower the signal
# Summary of the method: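 HepG2, transient MRTU transfection (cis element, endogenous TFs). Dose 24 h. TriZol RNA → oligo(dT) RT → PCR → 6-FAM primer extension → HpaI cut → CE. Gain/loss vs DMSO.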
# [20] = ATG_GATA_CIS: Attagene CIS-FACTORIAL HepG2 Assay for human GATA Binding Protein (AID 2282944); settings: HepG2 GATA cis-element reporter, Attagene multiplex mRNA; actives raise or lower the signal
# Summary of the method: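 HepG2 cells transiently transfected with multiplexed cis-element reporter units reflecting endogenous transcription factor activity; reporter mRNA measured after 24 h dosing by RT-PCR, 6-FAM labeling, HpaI digestion and capillary electrophoresis. Bidirectional fitting versus DMSO baseline.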
smiles,measurement,setting,value
CCCC1COC(Cn2cncn2)(c2ccc(Cl)cc2Cl)O1 (stereo not given),outcome,[1],inactive
same,outcome,[2],inactive
same,outcome,[3],inactive
same,AC50,[4],50 µM (active)
same,outcome,[4],inactive
same,outcome,[5],inactive
same,AC50,[6],25 µM (active)
same,outcome,[6],inactive
same,AC50,[7],50 µM (active)
same,outcome,[7],inactive
same,outcome,[8],inactive
same,AC50,[9],29.7 µM (active)
same,outcome,[9],inactive
same,AC50,[10],6.97 µM (active)
same,outcome,[10],inactive
same,AC50,[11],85.1 µM (active)
same,outcome,[11],inactive
same,outcome,[12],inactive
same,outcome,[13],inactive
same,outcome,[14],inactive
same,outcome,[15],inactive
same,AC50,[16],1.71 µM (active)
same,outcome,[16],inactive
same,AC50,[17],58 µM (active)
same,outcome,[17],inactive
same,outcome,[18],inactive
same,outcome,[19],inactive
same,outcome,[20],inactive
C=CCC1=C(C)C(OC(=O)C2C(C=C(C)C)C2(C)C)CC1=O (stereo not given),outcome,[1],inactive
same,AC50,[2],48.8 µM (active) [middle of 5 runs]
same,outcome,[2],inactive
same,AC50,[3],70.3 µM (active) and 111 µM (active) and 13.8 µM (active)
same,outcome,[3],inactive
same,AC50,[4],35 µM (active) [middle of 5 runs]
same,outcome,[4],inactive
same,AC50,[5],51.1 µM (active) [middle of 4 runs]
same,outcome,[5],inactive
same,AC50,[6],43.6 µM (active) and 105 µM (active)
same,outcome,[6],inactive
same,AC50,[7],33.5 µM (active) [middle of 6 runs]
same,AC50,[8],167 µM (active)
same,outcome,[8],inactive
same,AC50,[11],132 µM (active)
same,outcome,[11],inactive
same,AC50,[12],46.9 µM (active)
same,outcome,[12],inactive
same,outcome,[13],inactive
same,AC50,[14],33.4 µM (active) [middle of 5 runs]
same,outcome,[14],inactive
same,AC50,[15],161 µM (active)
same,outcome,[15],inactive
same,AC50,[16],35 µM (active) and 26.7 µM (active) and 12.7 µM (active)
same,outcome,[16],inactive
same,AC50,[17],163 µM (active)
same,outcome,[17],inactive
same,AC50,[18],83.3 µM (active) and 125 µM (active) and 50 µM (active)
same,outcome,[18],inactive
same,AC50,[19],152 µM (active)
same,outcome,[19],inactive
same,outcome,[20],inactive
N#Cc1cc(Br)c(O)c(Br)c1,outcome,[1],inactive
same,AC50,[2],33.5 µM (active)
same,AC50,[3],18.8 µM (active)
same,outcome,[4],inactive
same,outcome,[5],inactive
same,AC50,[6],50 µM (active)
same,AC50,[7],50 µM (active)
same,outcome,[8],inactive
same,AC50,[9],38.9 µM (active)
same,outcome,[10],inactive
same,outcome,[11],inactive
same,outcome,[12],inactive
same,outcome,[13],inactive
same,outcome,[14],inactive
same,outcome,[15],inactive
same,AC50,[16],6.61 µM (active)
same,outcome,[17],inactive
same,outcome,[18],inactive
same,outcome,[19],inactive
same,outcome,[20],inactive
COc1nc(C)nc(NC(=O)NS(=O)(=O)c2ccccc2Cl)n1,outcome,[1],inactive
same,outcome,[2],inactive
same,outcome,[3],inactive
same,outcome,[4],inactive
same,outcome,[5],inactive
same,outcome,[6],inactive
same,outcome,[7],inactive
same,outcome,[8],inactive
same,outcome,[9],inactive
same,outcome,[10],inactive
same,outcome,[11],inactive
same,outcome,[12],inactive
same,outcome,[13],inactive
same,outcome,[14],inactive
same,outcome,[15],inactive
same,outcome,[16],inactive
same,outcome,[17],inactive
same,outcome,[18],inactive
same,outcome,[19],inactive
same,outcome,[20],inactive
Cc1c(F)c(F)c(COC(=O)C2C(/C=C(\Cl)C(F)(F)F)C2(C)C)c(F)c1F (stereo not given),outcome,[1],inactive
same,outcome,[2],inactive
same,outcome,[3],inactive
same,outcome,[4],inactive
same,outcome,[5],inactive
same,outcome,[6],inactive
same,outcome,[7],inactive
same,outcome,[8],inactive
same,outcome,[9],inactive
same,outcome,[10],inactive
same,outcome,[11],inactive
same,outcome,[12],inactive
same,outcome,[13],inactive
same,outcome,[14],inactive
same,outcome,[15],inactive
same,outcome,[16],inactive
same,outcome,[17],inactive
same,outcome,[18],inactive
same,outcome,[19],inactive
same,outcome,[20],inactive
